NADH enzymes = inhibition of NAD/NADH coupling enzymes, library profiling; coupled PK/LDH NADH assays, four targets; IC50, µM (series often up to 10 µM), inactives show at the highest dose inhibition; 0.02% of 65,000 active; AID 774;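 active means single-dose screening hits from any of four coupled enzyme assays that gave an IC50 when retested across doses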;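 further: the DPM-DC format reads NADH fluorescence rather than 340 nm absorbance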
Autofluor 339 = intrinsic fluorescence of library compounds, ex339/em460 – biochemical, MLSMR library, data from DPM-DC assay, artefact control, profiling panel. compound autofluorescence, ex339/em460 nm, NADH buffer; hits give high values; 1 = no-compound wells, NADH background. 5.5% of 65,000 active. fluorescence fold increase at 10 µM;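 active means at 10 µM, mean starting fluorescence two-fold or more over control wells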;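 further: signal is the first read of a kinetic run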
DPM-DC inhibit = S. pneumoniae DPM-DC inhibition; AID 556; purified DPM-DC, PK/LDH coupled NADH fluorescence; 0.49% of 65,000 active; calls only at 10 µM;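 active means the 320 compounds with the highest percent inhibition in the single-dose primary screen, excluding strongly autofluorescent ones, cut at about 32% in these data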;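 further: kinetic rate of NADH fluorescence loss reporting ADP formed by the decarboxylase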
A340 absorber = compound absorbs light at 340 nm; fold change at 10 µM; 65,000 tested, under 10 active; compound absorbance at 340 nm, fold over control; AID 708;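 active means at 10 µM dose, initial 340 nm absorbance at least 2 fold that of control wells; inactive means change under 2 fold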;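 further: initial absorbance extrapolated from kinetic A340 decline of NADH oxidation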
Spn PMK inh = S. pneumoniae PMK inhibition; purified PMK, PK/LDH-coupled NADH absorbance 340 nm; inhibition, % at 10 µM; 0.49% of 65,000 active;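 active means top-ranked compounds by inhibition in the single 10 µM screen, taking a fixed number of the strongest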;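 further: 0% = full reaction with DMSO carrier and 100% = background rate without enzyme reaction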
Spn MK inh = inhibitors of Streptococcus pneumoniae mevalonate kinase. inhibition, % at 10 µM. purified MK, PK/LDH-coupled NADH absorbance 340 nm. 0.48% of 65,000 active;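 active means ranked among the strongest by inhibition in the single 10 µM screen, a fixed top-ranked set picked for dose follow-up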
* marks the source's active call; other numbers are inactive results; i = inactive; nt = not tested or not shown; + = active, no number. The list is not random: actives were taken first. Their share in the collection is about 6.8%.

SMILES | NADH enzymes | Autofluor 339 | DPM-DC inhibit | A340 absorber | Spn PMK inh | Spn MK inh
CCOC(=O)c1c(-c2ccccc2)oc2ccc(O)c(CN3CCOCC3)c12 | 7% | 1.2 | i | 1.1 | 0 | 16
CCC1Cc2c(nc3c4c(nc(N5CCOCC5)c(C#N)c24)NC(C)=N3)O1 (centres undefined) | 3% | 3.3* | nt | 0.99 | 4 | 3
COc1ccc(Cc2nnn(CC(=O)O)n2)cc1 | 5% | 1 | i | 0.97 | 6 | 9
COc1ccc(-n2c(SCC(N)=O)nc3sc4c(c3c2=O)CCN(C)C4)cc1 | 6% | 1.1 | i | 1.1 | 8 | 0
COC(=O)c1ccc(Cc2ccc(C(=O)OC)o2)o1 | 6% | 0.99 | i | 0.99 | 19 | 0
COc1cc(N2CCOCC2)ncn1 | 5% | 1.1 | i | 0.99 | 12 | 3
Cn1c(C(=O)N2CCc3ccccc3C2)cc2c(=O)n3ccccc3nc21 | 7% | 5* | nt | 1.1 | 13 | 0
Cc1oc2cc(O)ccc2c(=O)c1Oc1ccccc1 | 3% | 2.2* | nt | 1.1 | 0 | 5
COCCN1C=C(C(=O)OC)C(c2cc(Br)c(OC)c(OC)c2)C(C(=O)OC)=C1 | 6% | 2.3* | nt | 1.1 | 4 | 8
CCCC(=O)N=C1SC2CS(=O)(=O)CC2N1c1ccc(CC)cc1 (centres undefined) | 1% | 0.7 | i | 0.97 | i | i
COc1ccc2[nH]c(=O)c(CN(Cc3ccco3)Cc3nnnn3Cc3ccccc3)cc2c1 | 7% | 2.3* | i | 1.1 | 5 | 9
CCOc1ccc(CCNC(=O)Cc2nn[nH]n2)cc1OCC | 3% | 1.1 | i | 1 | 10 | 0
CCOC(=O)Nc1ccc2c(c1)N(C(=O)N(CC)CC)c1ccccc1CC2 | 3% | 1.1 | i | 1 | 9 | 0
COCCn1c(N)c(C(=O)OCc2ccccc2)c2nc3ccccc3nc21 | 4% | 3.8* | nt | 1.1 | 8 | 0
COc1ccccc1N1CC(O)=C(c2nc3ccccc3c(=O)[nH]2)C1=N | 7% | 2.5* | i | 1 | 7 | 22
Cc1ccc2c(CC(=O)OC(C)C(=O)NCc3ccc4c(c3)OCO4)coc2c1 (centres undefined) | 5% | 1 | i | 0.99 | 12 | 2
N#Cc1c(N)n(CCCN2CCOCC2)c2nc3ccccc3nc12 | 5% | 3.9* | nt | 1 | 6 | 4
Cc1c(NC(=O)COC(=O)c2cc3c4ccccc4n(C)c3s2)c(=O)n(-c2ccccc2)n1C | 11% | 3.2* | i | 1.2 | 6 | 2
O=C(NC1CCCC1)c1cnn2c(C(F)(F)F)cc(-c3ccc4c(c3)OCO4)nc12 | 9% | 2.1* | i | 1.1 | 15 | 0
N#Cc1nc(-c2ccccc2Cl)oc1NCC1CCCO1 (centres undefined) | 6% | 1.7 | i | 1.1 | 2 | 1
CC(C)c1nc(=S)n(-c2ccccc2)[nH]1 | 19% | 1.1 | i | 1 | 14 | 44*
Cc1ccc2cc(C#N)c(N3CCCN(C(=O)C4CCCO4)CC3)nc2c1C (centres undefined) | 11% | 2.4* | i | 0.99 | 10 | 7
Cc1c(C(=O)NCc2ccc3c(c2)OCO3)sc2nc(-c3ccc(F)cc3)cn12 | 3% | 1.1 | i | 1 | 9 | 0
Cc1cccn2c(N)c(-c3ccccc3)nc12 | 6% | 2.1* | nt | 1.1 | 12 | 0
Cc1sc2nc3ccc(N4CCCC4)nn3c(=O)c2c1C | 5% | 2.1* | nt | 1.1 | 3 | 7
SMILES | NADH enzymes | Autofluor 339 | DPM-DC inhibit | A340 absorber | Spn PMK inh | Spn MK inh
Cc1onc(-c2ccccc2)c1C(=O)N1CC(C)OC(C)C1 (centres undefined) | 2% | 1.1 | i | 1.1 | 0 | 6
CCOC(=O)N1CCN(C(=O)c2ccc3c(c2)N(CC)CCS3)CC1 | 11% | 2* | nt | 1 | 10 | 11
O=C(NCc1ccco1)c1cnn2c(C(F)(F)F)cc(-c3ccccc3)nc12 | 1% | 1.2 | i | 1 | 0 | 0
Cc1cc(C)cc(OCc2ccc(C(=O)O)o2)c1 | 8% | 1.1 | i | 1 | 9 | 7
CCC(=O)c1cc2c(C)cc(=O)oc2c(C)c1O | 5% | 1.7 | i | 1 | 1 | 7
CC(C)c1nnc(NC(=O)CC(=O)Nc2ccccc2C(=O)O)s1 | 5% | 1.1 | i | 1 | 8 | 7
CC(Oc1ccc2oc(-c3ccccc3)c(C(=O)O)c2c1)C(=O)O (centres undefined) | 2% | 2.4* | nt | 1 | 2 | 5
Cc1ccc(-c2c(C)c(-c3ccc(F)cc3)nc(N)c2C#N)o1 | 6% | 3* | i | 1.1 | 11 | 7
CCOC(=O)C1CCN(C(=O)c2cc3cc4cc(OC)ccc4nc3o2)CC1 | 6% | 5.1* | nt | 1 | 11 | 0
CC(C)CCn1c(N)c(S(=O)(=O)c2cccs2)c2nc3ccccc3nc21 | 3% | 3* | nt | 1 | 13 | 1
Brc1ccccc1-c1nnc2sc(Cc3ccccc3)nn12 | 6% | 1.1 | i | 1 | 6 | 4
c1ccc2c(c1)NC(c1ccncc1)n1c-2nc2ccccc21 (centres undefined) | 5% | 1.5 | i | 1.1 | 2 | 6
CCOC(=O)c1sc2nc3c(cc2c1N)COC(C)(C)C3 | 5% | 1.5 | i | 1 | 2 | 8
O=C(Nc1ccc(-c2nnc(-c3ccccc3)o2)cc1)C(F)(F)F | 7% | 1.7 | i | 1.1 | 0 | 4
COc1ccc(-c2nc(C#N)c(NCC3CCCO3)o2)cc1OC (centres undefined) | 4% | 3.9* | nt | 1.1 | 0 | 8
O=C(Nc1ccc2oc(-c3cccnc3)nc2c1)c1cc2ccccc2o1 | 2% | 2.1* | nt | 1.1 | 0 | 4
Cc1nnc(SCCN2CCOCC2)n1C | 18% | 1.1 | i | 1 | 0 | 52*
Cc1nc2c(-c3ccccc3)c(C)nn2c(C)c1CCC(=O)NCc1ccco1 | 4% | 1 | i | 0.99 | 8 | 8
O=C(O)c1cc(-c2ccco2)nc2ccc(Br)cc12 | 14% | 2.6* | i | 1.1 | 16 | 5
Cn1c(C(=O)N2CCCC2)cc2c(=O)n(C)c3ccccc3c21 | 14% | 1.1 | i | 1 | 6 | 26
COc1ccc2[nH]c(C(=O)O)c(CCC(=O)O)c2c1 | 10% | 2.5* | i | 1.1 | 5 | 7
CCOC(=O)c1cc2ccc(OC(=O)c3ccco3)cc2oc1=O | 7% | 3.7* | nt | 1.2 | 5 | 9

Screening results deposited in PubChem BioAssay by SRMLSC.
